The campaign covered roughly 2,400 compounds. About 580 (24%) were called active. A selection follows. A number with no mark means an inactive call.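 The calls were made as follows: active = activity change at or above the mean plus 3 SD of buffer wells without dofetilide, per plate; inactive = the rest.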
molecular target: Potassium voltage-gated channel subfamily KQT member 2 (Rattus norvegicus) (UniProt O88943); assay: rat KCNQ2 channel activation by compounds alone, confirmation, counter-screen for hERG block protector project, cell-based, CHO, FluxOR thallium flux (AID 1942); conditions: CHO-KCNQ2 cells, FluxOR thallium flux fluorescence; at 10 µM; hits give high values;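 also: normalized value minus buffer-control mean plus three SD of buffer wells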
Sequence (O88943 whole entry, looked up): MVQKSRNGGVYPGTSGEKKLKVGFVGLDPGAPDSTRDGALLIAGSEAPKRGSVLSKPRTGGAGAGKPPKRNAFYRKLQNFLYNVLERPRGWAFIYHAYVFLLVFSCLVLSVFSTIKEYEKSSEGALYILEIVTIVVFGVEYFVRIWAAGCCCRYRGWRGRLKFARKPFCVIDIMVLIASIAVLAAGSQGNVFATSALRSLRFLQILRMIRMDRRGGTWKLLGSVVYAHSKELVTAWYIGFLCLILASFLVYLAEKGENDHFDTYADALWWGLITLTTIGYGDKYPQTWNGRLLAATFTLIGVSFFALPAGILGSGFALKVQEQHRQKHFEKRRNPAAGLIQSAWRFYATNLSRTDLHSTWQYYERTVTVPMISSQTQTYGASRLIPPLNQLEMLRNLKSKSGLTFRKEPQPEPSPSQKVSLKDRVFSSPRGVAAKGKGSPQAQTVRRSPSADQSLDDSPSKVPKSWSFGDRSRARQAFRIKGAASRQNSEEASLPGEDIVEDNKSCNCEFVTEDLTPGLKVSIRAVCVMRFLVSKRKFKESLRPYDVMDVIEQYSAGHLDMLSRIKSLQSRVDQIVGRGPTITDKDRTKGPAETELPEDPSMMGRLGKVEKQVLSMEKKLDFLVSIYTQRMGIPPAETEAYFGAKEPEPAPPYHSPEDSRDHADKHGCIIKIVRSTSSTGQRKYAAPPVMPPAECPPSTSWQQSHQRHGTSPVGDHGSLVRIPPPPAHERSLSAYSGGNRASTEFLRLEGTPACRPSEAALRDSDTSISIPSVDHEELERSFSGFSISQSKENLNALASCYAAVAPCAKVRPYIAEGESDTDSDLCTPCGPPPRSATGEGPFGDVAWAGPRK

Row | Structure (SMILES) | activity change, less the hit threshold
1 | Cc1ccc(CC23CN4CCN(CC(C4)C2O)C3)c(C)c1 (stereo not given) | -8.4%
2 | Cc1nonc1CN(C)C(=O)c1ccc(OC2CCN(Cc3ccccn3)CC2)cc1 | -5.7%
3 | COC(=O)c1c(NC(=O)c2ccco2)sc2c1C(C(=O)OC)CC2 (stereo not given) | -18.3%
4 | O=C(COC(=O)C1CCC(=O)N1)Nc1ccc(Oc2ccccc2)cc1 (stereo not given) | -11%
5 | Cc1nnc(SCc2cc(=O)oc3cc(O)ccc23)n1Cc1ccccc1 | -14.7%
6 | COc1cc(Cl)c(C)cc1NC(=O)CSc1sc2c(O)cc(=O)[nH]c2c1C#N | -11.4%
7 | CC(=O)N1C(=O)/C(=C2\SC(=S)N(NC(=O)c3ccc(O)cc3)C2=O)c2ccccc21 | -12.5%
8 | C=CCn1c(=S)[nH]c2cc(-c3ccccc3)sc2c1=O | -4.4%
9 | COc1cccc(NC(=S)NC(C)c2ccc(OC)c(OC)c2)c1 (stereo not given) | -23.4%
10 | CNC(=O)c1cc(C(=O)c2ccc(F)cc2C(F)(F)F)c[nH]1 | -11.8%
11 | Cc1ccc(Cl)cc1NC(=O)COC(=O)c1ccccc1O | -21.1%
12 | O=c1c2cc(Cl)ccc2nc(-c2ccc(Cl)c(Cl)c2)n1O | 127% (active)
13 | COC(=O)Nc1c(-c2ccccc2)nc2ccccn12 | -17%
14 | S=c1nc(C2CCCCC2)[nH]c2ccccc12 | 4.1% (active)
15 | C=CCN(c1cccc(C(F)(F)F)c1)S(=O)(=O)c1cccc(C(=O)OCC(=O)Nc2ccccc2)c1 | -0.5%
16 | O=C(NC(=S)N(CC1CCC1)CC1CCCO1)c1cccc([N+](=O)[O-])c1 (stereo not given) | 39.6% (active)
17 | O=C(CC1NCCNC1=O)Nc1ccc([N+](=O)[O-])cc1 (stereo not given) | -27.7%
18 | COc1ccc(C(=O)CC(=O)C(=O)Nc2ccccc2OC)cc1 | -10.2%
19 | O=C(NC(=S)Nc1cc(C(F)(F)F)ccc1Cl)c1ccccc1 | -6.4%
20 | CN(Cc1ccccc1)C(=O)CCc1ccccc1 | -22.5%
21 | Cc1ccc(C(=O)NC(=S)N2CCN(c3cc(C)ccc3C)CC2)cc1 | -8.7%
22 | CN(C(=O)CCc1ccccc1)c1nnc(-c2ccncc2)s1 | -20.2%

Row | Structure (SMILES) | activity change, less the hit threshold
23 | c1ccc(-c2n[nH]c(-c3ccccn3)n2)cc1 | 5.9% (active)
24 | O=C(Nc1ccc(NC(=O)C2CC2)nc1)c1cccs1 | -16.2%
25 | Cc1ccc(C(C)NC(=S)NC2CCCCC2)cc1C (stereo not given) | 46.1% (active)
26 | C=CCc1cccc(C2Nc3ccccc3C(=O)N2O)c1O (stereo not given) | -12.4%
27 | O=C(CN1CCCCCCC1)Nc1cccc(Cl)c1Cl | -20.9%
28 | Cc1cccc(-n2c(=S)[nH]c3sc4c(c3c2=O)CCc2ccccc2-4)c1 | -19.9%
29 | COc1ccccc1NC(=O)C(=O)NNC(=O)COc1ccc2ccccc2c1 | 93.1% (active)
30 | CC(C)(C)C(=O)NC(=S)N1CCOCC1 | -8%
31 | CCC1CCc2c(sc(NC(=O)C3CC=CCC3C(=O)O)c2C#N)C1 (stereo not given) | 1.4% (active)
32 | CC(C)Sc1nc2ccccc2n2cnnc12 | -12.8%
33 | CCCN(CCC)C(=S)NC(=O)c1ccc(-c2ccccc2)cc1 | 91.4% (active)
34 | CSC(=S)N/N=C/c1ccccc1 | 48% (active)
35 | O=C(CCN1C(=O)/C(=C\C=C\c2ccccc2)SC1=S)Nc1cccc(C(=O)O)c1 | -20.7%
36 | Cc1noc(C)c1-c1nnc(-c2ccc(C(F)(F)F)cc2)o1 | -9.9%
37 | Oc1ccc(Cl)cc1C1=NNC(c2cccs2)C1 (stereo not given) | 9.1% (active)
38 | CCOc1ccc(OCC(=O)OCC(=O)N2CCN(C(=O)c3ccco3)CC2)cc1 | -10.5%
39 | CCCCCCc1cc2cc(-c3nnc(-c4ccccc4)o3)c(=O)oc2cc1O | -23.8%
40 | Cc1occc1C(=O)Nc1cccc([N+](=O)[O-])c1 | -10.3%
41 | Cc1cc([N+](=O)[O-])c(C)cc1-c1ccc(/C=N/NC(=O)Cn2nnnc2N)o1 | -10%
42 | CCCCCCc1c(O)nc(SCC(=O)O)[nH]c1=O | -23.9%
43 | CCc1ccc(NC(=S)Nc2cccc(OC)c2)cc1 | -15.5%
44 | N#Cc1ccc(-c2ccc(OCC(=O)Nc3cccnc3)cc2)cc1 | -9.1%

Row | Structure (SMILES) | activity change, less the hit threshold
45 | CC(Oc1ccc(Br)cc1Br)C(=O)Nc1cccnc1 (stereo not given) | -16.3%
46 | CCCNc1c(NS(=O)(=O)c2cccc(C#N)c2)c(=O)oc2ccccc12 | -15.8%
47 | CSc1ccccc1C(=O)NCc1ccc(C)cc1 | -15.6%
48 | O=S(=O)(Nc1nc(-c2sccc2Cl)cs1)c1cc(Cl)ccc1Cl | 105% (active)
49 | O=C(CCCc1c[nH]c2ccccc12)Nc1ccc(S(=O)(=O)Nc2ncccn2)cc1 | -22%
50 | Cc1cc(C=O)c2c(c1)C=CC1(Oc3ccccc3C(=O)N1C)O2 (stereo not given) | -0.3%
51 | CC(C)(C)n1nnnc1C(c1cccs1)N1CCN(Cc2ccccc2)CC1 (stereo not given) | -11.7%
52 | COc1ccc(-c2cc(=O)oc3cc(OCC(C)=O)ccc23)cc1 | -20.9%
53 | O=C(C1CC1)N1N=C(c2ccccc2)CC1(O)C(F)(F)C(F)(F)F (stereo not given) | -22.1%
54 | COCCn1c(=S)[nH]c2sc3c(c2c1=O)CCCC3 | 31.9% (active)
55 | CC1(OC(=O)c2ccc(Cl)nc2)C(=O)C=C2C=C(c3ccc(C#N)cc3)OC=C2C1=O (stereo not given) | -15.2%
56 | C[C@@H]1CCCCCCCCCCC1=O | -18%
57 | Cc1ccc(N2CCN(C(=O)N3CCCC3)CC2)cc1C | 3.3% (active)
58 | Cc1ccc2nsnc2c1S(=O)(=O)Nc1cccc2nsnc12 | 3.5% (active)
59 | COc1ccc(C(=O)NN/C(C)=C/C(=O)c2ccccc2)cc1 | -25.7%
60 | S=C(Nc1ccccc1)Nc1nc2ccccc2n1CCOc1ccccc1 | -19.7%
61 | CCOC(=O)CSc1nnc(NC(=O)c2ccc3c(c2)OCO3)s1 | -23.9%
62 | O=C(Nc1ccccc1C(=O)O)c1cccc(NC(=O)c2ccco2)c1 | -3.3%
63 | CCOC(=O)N1CCC(N2C(=O)c3ccccc3C2Nc2cccnc2)CC1 (stereo not given) | -1.9%
64 | Fc1ccccc1NC(=S)N/N=C/c1ccccc1Br | -25.7%
65 | Cc1ccc(C2c3c(-c4ccccc4O)n[nH]c3C(=O)N2Cc2ccncc2)cc1 (stereo not given) | -18.8%

Reference: PubChem BioAssay AID1942 (Johns Hopkins Ion Channel Center, 2009)
